Assay [1] can be described thus: qHTS assay to identify small molecule antagonists of the estrogen receptor alpha (ER-alpha) signaling pathway using the BG1 cell line in the presence of 0.1 nM 17-beta-estradiol - cell viability counter screen (AID 1259241). Note: nearly all actives have a fitted effect of over 40% in size. The essentials: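 CellTiter-Fluor read (30 min, 37C) on ER-alpha/ERE-luc VM7Luc4E2 cells; 22 hr compound treatment; agonist 0.1 nM E2 final; same-well multiplex.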

Assay [2] is described as follows: qHTS assay to identify small molecule antagonists of the androgen receptor (AR) signaling pathway using the MDA cell line in the presence of 0.5 nM R1881 - cell viability counter screen (AID 1259242). Note: nearly all actives have a fitted effect of over 45% in size. A digest of the protocol:
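MDA-kb2 cells (human breast carcinoma, stably carrying MMTV-luciferase reporter) were exposed to compounds with 0.5 nM R1881 (final) for 16 hr at 37C, 0% CO2; viability then read as live-cell protease fluorescence (CellTiter-Fluor, 30 min) in the same wells.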

The target in assay [3] is Estrogen receptor (Homo sapiens) (UniProt P03372). Put plainly: qHTS assay to identify small molecule antagonists of the estrogen receptor alpha (ER-alpha) signaling pathway using the BG1 cell line in the presence of 0.1 nM 17-beta-estradiol (AID 1259244). Note: nearly all actives have a fitted effect of over 50% in size. A digest of the protocol: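 VM7Luc4E2 cells (endogenous full-length ER-alpha, stable 4xERE-luciferase) were grown 5 days in phenol red-free medium with charcoal-stripped FBS, then exposed 22 h at 37C to compounds plus 0.1 nM (final) 17beta-estradiol; ONE-Glo luminescence read-out.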

Assay [4] is described as follows: qHTS assay to identify small molecule phospholipidosis (PLD) inducers (AID 1259344; active = well fitted curve in the direction sought with a large enough effect; an effect the other way counts as inactive or inconclusive). A digest of the protocol: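 HepG2 cells on collagen I, attached 4 h at 37 C, were co-treated with compound and LipidTOX Red dye for 24 h at 37 C, then fixed with paraformaldehyde plus Hoechst 33342 and imaged by high-content microscopy for phospholipid accumulation.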
A short description of assay [5]: qHTS assay to identify small molecule HDAC inhibitors (AID 1259364). Note: top concentration of the series differs between compounds; nearly all actives have a fitted effect of over 45% in size. The essentials:
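Wild-type HCT-116 cells were plated overnight, exposed to compounds for 2 h at 37 °C, then given HDAC-Glo class I/II luminogenic reagent for 30 min at room temperature before luminescence was read.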

A short description of assay [6]: qHTS assay to identify small molecule HDAC inhibitors - cell viability counter screen (AID 1259365). Note: series mostly up to about 92 µM; nearly all actives have a fitted effect of over 50% in size. A digest of the protocol:
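To flag cytotoxic hits, 1,500 wild-type HCT-116 cells per well, plated the day before, receive test compounds for 2hr at 37 C before CellTiter-Glo reagent and a luminescence read.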

Assay [7] in a line: qHTS assay to identify small molecule agonists of the sonic hedgehog signaling (Shh) pathway - cell viability counter screen (AID 1259366). Note: nearly all actives have a fitted effect of over 50% in size. A digest of the protocol: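 Fluorescence from CellTiter-Fluor reports live cells in this counter screen. NIH/3T3-derived Gli1-Luc reporter cells receive test compounds for 24hr at 37C; reagent goes in at 23hr.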
The nature of assay [8]: qHTS assay to identify small molecule antagonists of the sonic hedgehog signaling (Shh) pathway - cell viability counter screen (AID 1259367). Note: nearly all actives have a fitted effect of over 55% in size. The essentials:
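NIH/3T3-derived Gli1-Luc reporter cells (2,000 per well) rested 4 hr at 37 C, then received DMSO compounds plus conditioned medium. After 23 hr of treatment, CellTiter-Fluor was added for 1 hr at 37C and fluorescence read.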

Assay [9] can be described thus: qHTS assay to identify small molecule agonists of the sonic hedgehog signaling (Shh) pathway (AID 1259368; calls by dose curve; note: series mostly up to about 92 µM; nearly all actives have a fitted effect of over 15% in size). The essentials: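 NIH/3T3-derived 3T3Gli1-Luc cells carrying a stably integrated Gli1 response element–firefly luciferase reporter were plated, left 4 hr at 37 C, then given compounds in DMSO for 24 hr. Luminescence was read 30 min after adding luciferase reagent.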

Assay [10] can be described thus: qHTS assay to identify small molecule antagonists of the sonic hedgehog signaling (Shh) pathway (AID 1259369; calls by dose curve; note: nearly all actives have a fitted effect of over 45% in size). A digest of the protocol:
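NIH/3T3-derived 3T3Gli1-Luc cells with stably integrated Gli1-Luc reporter were preincubated 4hr at 37 C, then given compounds in DMSO plus Shh conditioned medium and incubated 24hr. Firefly luciferase luminescence read after 30min reagent at room temperature.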

Assay [11] concerns the target Estrogen receptor beta (Homo sapiens) (UniProt Q92731). In words: qHTS assay to identify small molecule agonists of the estrogen receptor beta (ER-beta) signaling pathway (AID 1259377; active = well fitted activation curve with a large enough effect in the signal ratio in the repeat runs, not every such curve was filed as active; the % refers to the signal ratio). A digest of the protocol: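 Screening used GripTite ER-beta-UAS-bla cells held in 2% charcoal-stripped FBS medium. After overnight (16 hr) compound incubation at 37C, beta-lactamase activity was detected with a FRET substrate by fluorescence.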

The target is the same in assay [12]. In words: qHTS assay to identify small molecule antagonists of the estrogen receptor beta (ER-beta) signaling pathway (AID 1259378; active = well fitted inhibition curve with a large enough effect in the signal ratio in the repeat runs, not every such curve was filed as active; the % refers to the signal ratio). A digest of the protocol: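 ER-beta-UAS-bla HEK293T (GripTite) cells in 2% charcoal-stripped FBS medium were preincubated 6 hr at 37C, dosed with compound, then stimulated with 1 nM E2 (final) for 16 hr; beta-lactamase reporter read by B/G FRET fluorescence after 2 hr substrate loading.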

Assay [13] can be described thus: qHTS assay to identify small molecule agonists of the androgen receptor (AR) signaling pathway in the presence of an antagonist - cell viability counter screen (AID 1259379). Note: series mostly up to about 92 µM; nearly all actives have a fitted effect of over 25% in size. A digest of the protocol:
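MDA-kb2 human breast carcinoma cells (stable MMTV-luciferase, AR/GR responsive) were seeded 3,000 cells/well, pre-incubated 5 hr at 37C without CO2, then given 3.0uM nilutamide and compounds at 15 concentrations for 16 hr. Viability was read by CellTiter-Fluor fluorescence.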

Assay [14] in a line: qHTS assay to identify small molecule agonists of the estrogen receptor beta (ER-beta) signaling pathway - cell viability counter screen (AID 1259380). Note: nearly all actives have a fitted effect of over 30% in size. The essentials:
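ER-beta-UAS-bla HEK293T cells in medium with 2% charcoal-stripped FBS were preincubated 6 hr at 37C, dosed with compound in DMSO for 16 hr, then after the bla read, CellTiter-Glo was added for 30 min at room temperature; luminescence recorded.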

A short description of assay [15]: qHTS assay to identify small molecule antagonists of the estrogen receptor beta (ER-beta) signaling pathway - cell viability counter screen (AID 1259382). Note: series mostly up to about 92 µM; nearly all actives have a fitted effect of over 55% in size. A digest of the protocol:
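ER-beta-UAS-bla HEK293T cells (2,000/well, 2% charcoal-stripped FBS) were pre-incubated 6 hr at 37C, then given compound plus 1nM final 17-beta-estradiol for 16 hr. Viability was read in the same wells by CellTiter-Glo luminescence after 30 min at room temperature.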

Assay [16] in a line: qHTS assay to identify small molecule agonists of the estrogen receptor alpha (ER-alpha) signaling pathway in the presence of an antagonist - cell viability counter screen (AID 1259386). Note: series mostly up to about 92 µM; nearly all actives have a fitted effect of over 30% in size. The essentials:
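VM7Luc4E2 cells (endogenous full-length ER-alpha, 4×ERE-luciferase) were held 5 days in phenol red-free medium with 10% charcoal-stripped FBS, plated, then given 10.0nM ICI-182,780 and compounds at 15 concentrations for 22hr at 37C; viability read by CellTiter-Fluor fluorescence.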

For assay [17], the target named is Androgen receptor (Homo sapiens) (UniProt P10275). Put plainly: qHTS assay to identify small molecule antagonists of the androgen receptor (AR) signaling pathway using the MDA cell line in the presence of 0.5 nM R1881 (AID 1259243). Note: nearly all actives have a fitted effect of over 50% in size. Note: potency is the fitted concentration of half-maximal effect. A digest of the protocol:
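MDA-kb2 human breast carcinoma cells carrying an MMTV-luciferase reporter (AR- and GR-responsive) were plated, rested 5 hr at 37C, dosed with compounds, then stimulated with 0.5 nM R1881 (final) for 16 hr; luminescence was read after ONE-Glo.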

In assay [18] the target is Estrogen receptor (Homo sapiens) (UniProt P03372). In words: qHTS assay to identify small molecule agonists of the estrogen receptor alpha (ER-alpha) signaling pathway in the presence of an antagonist (AID 1259383; calls by dose curve; note: nearly all actives have a fitted effect of over 15% in size; note: potency is the fitted concentration of half-maximal effect; for activation: top concentration of the series differs between compounds). A digest of the protocol:
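VM7Luc4E2 cells (endogenous full-length ER-alpha, 4×ERE-luciferase) were precultured 5 days in phenol red-free medium with 10% charcoal-stripped FBS, given 10.0nM ICI-182,780 (final), then treated with compounds at 15 concentrations for 22hr at 37C; luminescence read with ONE-Glo.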

Assay [19] in a line: qHTS assay to identify small molecule agonists or antagonists of the thyroid stimulating hormone receptor (TSHR) signaling pathway - wild type cell line counter screen (AID 1259384; calls by dose curve). A digest of the protocol: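 Wild-type HEK293 cells were plated 18 h at 37 C/5% CO2, pin-dosed with compound plus Ro20-1724 medium, held 30 min at room temperature, then given cAMP-d2 and anti-cAMP-cryptate; fluorescence was read after 1 h. Fifteen concentrations, triplicate.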

Assay [20] has as its target Thyrotropin receptor (Homo sapiens) (UniProt P16473). In words: qHTS assay to identify small molecule antagonists of the thyroid stimulating hormone receptor (TSHR) signaling pathway (AID 1259385; calls by dose curve; note: nearly all actives have a fitted effect of over 20% in size). A digest of the protocol: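 TSHR-HEK293 cells were plated and held 18 h at 37C/5% CO2, then given compound plus Ro20-1724 and stimulated with TSH at 1.5 ng/mL final. After 30 min at room temperature, cAMP was detected with cAMP-d2/anti-cAMP-cryptate (1 h) by fluorescence.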

Several values for one entry are separate records, joined by “and”; a condition that tells them apart may be missing. Equal values may be shown once. A number with no mark means an inactive call. Inconclusive results are not listed. Activity calls are given as the source filed them. Unless noted, calls come from the whole dose curve; as a rule, active = well fitted curve in the direction sought with a large enough effect in the repeat runs; inconclusive = weak or mixed curves; inactive = no such curve, though single readings can be large; an effect the other way counts as inactive or inconclusive.
% is set by controls: 0 for no effect and ±100 for the full control effect.

Androgen receptor (Homo sapiens), sequence (P10275 whole entry, looked up): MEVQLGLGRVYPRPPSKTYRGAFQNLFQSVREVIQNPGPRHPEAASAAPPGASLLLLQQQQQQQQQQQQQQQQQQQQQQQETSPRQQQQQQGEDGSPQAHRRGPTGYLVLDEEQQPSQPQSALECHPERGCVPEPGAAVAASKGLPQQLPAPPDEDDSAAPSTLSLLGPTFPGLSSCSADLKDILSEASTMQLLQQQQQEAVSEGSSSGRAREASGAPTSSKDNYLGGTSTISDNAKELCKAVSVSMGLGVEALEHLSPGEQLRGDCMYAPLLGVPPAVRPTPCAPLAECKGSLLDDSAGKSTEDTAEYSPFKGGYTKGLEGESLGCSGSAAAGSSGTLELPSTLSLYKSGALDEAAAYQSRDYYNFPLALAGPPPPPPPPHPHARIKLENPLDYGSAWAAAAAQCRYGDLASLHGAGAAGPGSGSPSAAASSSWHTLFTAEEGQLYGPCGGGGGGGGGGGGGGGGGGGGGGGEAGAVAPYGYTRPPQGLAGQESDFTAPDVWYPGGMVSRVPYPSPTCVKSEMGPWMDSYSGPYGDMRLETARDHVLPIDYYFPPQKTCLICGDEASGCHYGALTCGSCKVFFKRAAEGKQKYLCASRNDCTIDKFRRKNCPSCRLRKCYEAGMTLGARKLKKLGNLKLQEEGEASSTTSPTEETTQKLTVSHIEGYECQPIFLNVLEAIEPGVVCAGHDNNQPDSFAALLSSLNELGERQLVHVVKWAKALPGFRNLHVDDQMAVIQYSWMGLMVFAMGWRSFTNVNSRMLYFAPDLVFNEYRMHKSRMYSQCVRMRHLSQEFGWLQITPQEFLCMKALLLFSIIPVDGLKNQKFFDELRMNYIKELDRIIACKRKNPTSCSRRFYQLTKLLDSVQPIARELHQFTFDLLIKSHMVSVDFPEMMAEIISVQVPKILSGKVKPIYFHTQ
Thyrotropin receptor (Homo sapiens), sequence (P16473 whole entry, looked up): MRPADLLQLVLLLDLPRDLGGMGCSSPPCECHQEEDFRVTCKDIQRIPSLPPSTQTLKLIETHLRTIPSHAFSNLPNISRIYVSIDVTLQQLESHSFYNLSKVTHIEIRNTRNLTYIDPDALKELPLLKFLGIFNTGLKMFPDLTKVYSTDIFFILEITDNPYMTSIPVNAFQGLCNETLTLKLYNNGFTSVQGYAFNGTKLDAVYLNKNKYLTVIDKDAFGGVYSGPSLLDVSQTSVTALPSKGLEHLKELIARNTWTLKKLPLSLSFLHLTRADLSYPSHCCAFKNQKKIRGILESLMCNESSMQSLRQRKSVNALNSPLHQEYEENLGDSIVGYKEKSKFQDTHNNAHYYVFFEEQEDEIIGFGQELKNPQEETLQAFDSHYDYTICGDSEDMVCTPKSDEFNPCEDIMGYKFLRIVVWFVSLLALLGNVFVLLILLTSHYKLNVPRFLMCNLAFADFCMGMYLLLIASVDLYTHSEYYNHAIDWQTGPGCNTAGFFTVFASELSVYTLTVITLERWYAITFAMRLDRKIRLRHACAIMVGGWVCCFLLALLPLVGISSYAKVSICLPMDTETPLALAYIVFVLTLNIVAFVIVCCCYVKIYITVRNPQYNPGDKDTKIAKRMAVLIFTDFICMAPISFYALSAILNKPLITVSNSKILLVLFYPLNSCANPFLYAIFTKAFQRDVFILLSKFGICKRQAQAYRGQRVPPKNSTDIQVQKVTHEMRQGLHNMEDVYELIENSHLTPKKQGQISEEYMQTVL
Estrogen receptor (Homo sapiens), sequence (P03372 whole entry, looked up): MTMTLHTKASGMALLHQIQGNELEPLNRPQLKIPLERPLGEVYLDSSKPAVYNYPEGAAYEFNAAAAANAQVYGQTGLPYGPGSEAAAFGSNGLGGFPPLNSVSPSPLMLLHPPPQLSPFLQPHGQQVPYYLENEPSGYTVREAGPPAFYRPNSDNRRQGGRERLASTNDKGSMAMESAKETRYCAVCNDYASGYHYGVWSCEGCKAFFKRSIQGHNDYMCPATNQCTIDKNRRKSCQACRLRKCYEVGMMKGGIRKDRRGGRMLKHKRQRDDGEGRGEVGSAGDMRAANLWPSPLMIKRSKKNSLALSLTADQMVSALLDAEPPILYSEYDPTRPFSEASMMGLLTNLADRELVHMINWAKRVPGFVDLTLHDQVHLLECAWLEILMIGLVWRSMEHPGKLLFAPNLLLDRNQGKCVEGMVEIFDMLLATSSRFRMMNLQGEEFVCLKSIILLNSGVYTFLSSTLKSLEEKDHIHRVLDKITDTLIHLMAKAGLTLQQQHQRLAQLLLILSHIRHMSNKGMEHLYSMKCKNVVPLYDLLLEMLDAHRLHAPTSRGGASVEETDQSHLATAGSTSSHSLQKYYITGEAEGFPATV
Estrogen receptor beta (Homo sapiens), sequence (Q92731 whole entry, looked up): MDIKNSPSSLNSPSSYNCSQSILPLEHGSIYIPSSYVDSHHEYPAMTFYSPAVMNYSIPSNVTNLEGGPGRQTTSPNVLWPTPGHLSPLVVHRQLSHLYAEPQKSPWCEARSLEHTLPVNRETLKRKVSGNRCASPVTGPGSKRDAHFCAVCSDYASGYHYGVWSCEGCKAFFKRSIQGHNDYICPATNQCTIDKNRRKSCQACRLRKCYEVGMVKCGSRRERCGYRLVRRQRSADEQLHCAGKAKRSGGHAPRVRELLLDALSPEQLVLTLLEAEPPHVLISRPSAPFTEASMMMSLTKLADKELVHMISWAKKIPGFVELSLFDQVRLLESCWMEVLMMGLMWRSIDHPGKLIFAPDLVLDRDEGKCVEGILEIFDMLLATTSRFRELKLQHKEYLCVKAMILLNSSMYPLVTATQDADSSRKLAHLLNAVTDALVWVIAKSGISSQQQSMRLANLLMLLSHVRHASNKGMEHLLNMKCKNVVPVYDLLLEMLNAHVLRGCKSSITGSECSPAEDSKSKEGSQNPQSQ

Regarding `NC(CSCC(=O)O)C(=O)O` (configuration not stated), the outcome in assay [1], in [3], in assay [6], in assay [9], in [11] and in [12] was inactive. Moreover, the Potency entry in [2], in [4], in assay [5], in assay [7], in assay [8] and in assay [10] was “inactive” each time. The Potency result in assay [13], in assay [14], in [15] and in assay [16] was “inactive” throughout.

With `NS(=O)(=O)c1ccc(C(=O)O)cc1`, the outcome in assay [1], in [3], in [6], in assay [9], in [11] and in assay [19] was inactive. Further, the Potency result in [2], in assay [17], in assay [5], in [7], in assay [8] and in [10] was “inactive” throughout. Besides, the Potency entry in assay [13], in assay [14], in assay [15], in assay [18], in assay [20] and in [16] was “inactive” throughout.

`O=C(O)COc1nn(Cc2ccccc2)c2ccccc12`: the outcome in assay [1], in assay [3], in [6], in [11], in assay [12] and in assay [19] was inactive. In addition, the Potency entry in assay [2], in assay [17], in assay [5], in [7], in assay [8] and in assay [10] was “inactive” each time. For the same molecule, the Potency entry in [13], in assay [14], in assay [15], in assay [18], in assay [20] and in assay [16] was “inactive” throughout.

Take `CC(C)NC(=O)NC(C)C`: the outcome in assay [1], in [3], in [6], in assay [11], in [12] and in assay [19] was inactive. In addition, the Potency entry in [2], in assay [17], in [7], in assay [8], in [13] and in assay [14] was “inactive” throughout. Further, the Potency result in assay [15], in [20] and in assay [16] was “inactive” in each case.

On to `CC(C[N+](C)(C)C)OC(N)=O` (configuration not stated), for which the result in assay [1], in [3], in [6], in [9], in assay [11] and in assay [12] was inactive. Further, the Potency entry in [2], in assay [4], in assay [5], in assay [7], in assay [8] and in assay [10] was “inactive” in each case. Besides, the Potency result in assay [13], in assay [14], in assay [15], in assay [18] and in assay [16] was “inactive” throughout.

As to `O=c1cc(-c2ccccc2)oc2ccccc12`, the outcome in [1], in [3], in assay [6] and in [9] was inactive. Also, the Potency entry in assay [2], in assay [7], in assay [8], in assay [13], in assay [14] and in assay [15] was “inactive” each time. Further, the Potency result in assay [16] is “inactive”. The Potency is 7.7 µM (active) and 3.83 µM (active) in assay [17]; 2.73 µM (active) and 4.06 µM (active) in [18]. Further, the PLD induction in assay [4] was -2.02% [at 3.15 µM].

As for `CC(C)(C)c1nnc(NS(=O)(=O)c2ccccc2)s1`, the result in assay [1], in assay [3], in [6], in assay [9], in assay [11] and in assay [12] was inactive. The outcome in assay [19] was inactive. Further, the Potency result in [2], in assay [4], in assay [5], in assay [7], in [8] and in assay [10] was “inactive” in each case. The Potency result in [13], in [14], in assay [15], in assay [18], in assay [20] and in assay [16] was “inactive” each time.

On to `CCn1nc(C(=O)O)c(=O)c2cc3c(cc21)OCO3`, for which the outcome in assay [1], in [3], in assay [6], in assay [9], in assay [11] and in assay [12] was inactive. Further, in assay [19], the result was inactive. In addition, the Potency entry in assay [2], in assay [17], in assay [4], in assay [5], in [7] and in assay [8] was “inactive” in each case. Further, the Potency entry in [10], in assay [13], in assay [14], in assay [15], in assay [18] and in assay [20] was “inactive” throughout. In addition, the Potency entry in assay [16] is “inactive”.
